Laboratory results as given in ChEMBL document CHEMBL1201862, “PubChem BioAssay data set” (2004).
Out of some 400,000 compounds screened, about 2,100 (0.53%) were called active. Roughly 14% stayed inconclusive and do not appear here. No rule for the calls is given here. The entries come from a sample that favours actives as a whole.

Each molecule was assayed against Ataxin-2 (Homo sapiens) (UniProt Q99700) (assay: qHTS for Inhibitors of ATXN expression.).
Format: functional

Ataxin-2 (Homo sapiens), sequence (Q99700 whole entry): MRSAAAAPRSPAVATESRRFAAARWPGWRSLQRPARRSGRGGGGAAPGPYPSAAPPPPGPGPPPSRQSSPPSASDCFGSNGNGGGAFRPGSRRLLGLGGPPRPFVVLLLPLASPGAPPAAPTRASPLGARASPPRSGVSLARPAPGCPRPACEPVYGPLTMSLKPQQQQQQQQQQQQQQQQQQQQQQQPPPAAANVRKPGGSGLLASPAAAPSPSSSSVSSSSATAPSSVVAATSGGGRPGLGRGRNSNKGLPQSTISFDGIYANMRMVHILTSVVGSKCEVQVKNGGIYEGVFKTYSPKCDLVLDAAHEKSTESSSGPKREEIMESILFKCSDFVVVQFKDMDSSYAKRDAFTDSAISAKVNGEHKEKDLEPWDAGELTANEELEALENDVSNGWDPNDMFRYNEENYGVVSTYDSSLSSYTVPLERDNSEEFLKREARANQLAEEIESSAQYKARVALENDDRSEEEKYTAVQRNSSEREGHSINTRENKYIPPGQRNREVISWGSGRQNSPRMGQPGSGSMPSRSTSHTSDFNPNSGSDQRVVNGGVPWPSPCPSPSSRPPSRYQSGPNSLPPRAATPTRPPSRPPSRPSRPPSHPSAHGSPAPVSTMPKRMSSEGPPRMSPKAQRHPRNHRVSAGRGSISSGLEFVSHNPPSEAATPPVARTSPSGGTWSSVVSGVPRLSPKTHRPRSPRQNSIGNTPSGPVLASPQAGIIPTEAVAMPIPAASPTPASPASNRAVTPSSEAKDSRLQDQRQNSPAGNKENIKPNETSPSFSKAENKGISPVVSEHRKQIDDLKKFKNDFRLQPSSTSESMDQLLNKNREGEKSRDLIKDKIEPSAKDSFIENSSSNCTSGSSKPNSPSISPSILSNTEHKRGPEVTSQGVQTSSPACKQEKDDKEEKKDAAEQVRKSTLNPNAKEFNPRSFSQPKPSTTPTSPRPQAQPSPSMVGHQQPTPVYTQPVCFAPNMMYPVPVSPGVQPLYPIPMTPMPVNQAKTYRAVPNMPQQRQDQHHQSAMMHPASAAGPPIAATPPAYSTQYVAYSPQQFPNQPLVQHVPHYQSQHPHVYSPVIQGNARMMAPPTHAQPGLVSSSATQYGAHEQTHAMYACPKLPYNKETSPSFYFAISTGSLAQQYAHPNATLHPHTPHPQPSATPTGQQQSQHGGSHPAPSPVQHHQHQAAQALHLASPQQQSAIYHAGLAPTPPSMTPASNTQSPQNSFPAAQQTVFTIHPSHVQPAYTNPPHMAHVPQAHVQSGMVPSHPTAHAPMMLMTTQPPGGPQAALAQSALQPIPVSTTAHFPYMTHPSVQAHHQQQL

SMILES | Potency
CC(C)NCC(O)Cn1c2c(c3ccccc31)CCc1c-2cnn1-c1ccccc1 (configuration not stated) | 25.1 µM (active)
c1ccc2c3c(c(CN4CCCC4)cc2c1)COC3 | inactive
Cc1cccn2c(=O)c3cc(C#N)c(=O)n(-c4nnc(SCc5ccc(F)cc5)s4)c3nc12 | inactive
COc1ccc(C2CC(c3ccc(OC)cc3OC(C)=O)=NN2C(=O)c2ccccc2)cc1 (configuration not stated) | inactive
O=C(O)/C=C/C(=O)NNc1ccc([N+](=O)[O-])cc1 | 13.4 µM (active)
CNC(=O)/C(C#N)=C/c1ccc(-c2ccc(Cl)cc2)o1 | inactive
Cc1ccc(S(=O)(=O)NC(C(=O)Oc2ccc3c(C)c(Cl)c(=O)oc3c2)c2ccccc2)cc1 (configuration not stated) | inactive
CC(=O)N/N=C/c1cc(C(C)(C)C)cc(/C=N/NC(C)=O)c1O | inactive
CC(=O)c1sc2nc(C)c3c(c2c1N)CCCC3 | inactive
CCN(CC)S(=O)(=O)c1ccc2c(c1)N(CC(=O)NCCCN1CCN(c3cc(Cl)ccc3C)CC1)C(=O)CO2 | 31.6 µM (active)
CCOC(=O)c1cc2c(=O)n3ccccc3nc2n(C(C)C)/c1=N/C(=O)C(C)(C)Oc1ccc(Cl)cc1 | inactive
CC(C)c1ccccc1OCCCN1CCCC1 | inactive
CC1C(=O)C(C)C(c2cc(Cl)ccc2O)NC1c1cc(Cl)ccc1O (configuration not stated) | 39.8 µM (active)
Cc1c(C2(O)CCCCC2)[nH]c2cc(C(F)(F)F)ccc12 | 35.5 µM (active)
Cn1c(C(=O)N2CCN(C(=O)c3ccco3)CC2)cc2c(=O)n3ccccc3nc21 | inactive
COc1ccc2[nH]c3nc(SCc4nnc(-c5ccc(C)cc5)o4)nnc3c2c1 | 22.4 µM (active)
Nc1[nH]c(C(=O)c2ccccc2)c(-c2ccccc2C(F)(F)F)c1C(=O)NCCc1c[nH]c2ccccc12 | 25.1 µM (active)
CCC(NC(C)C)C(O)c1ccc(O)c2[nH]c(=O)ccc12 (configuration not stated) | inactive
COCCCn1c(C(=O)N2CCOCC2)cc2c(=O)n3ccccc3nc21 | inactive
Cc1ccccc1-n1nnnc1SCc1cc(=O)n2ccsc2n1 | inactive
CC(=O)NN1C(=O)c2ccc3c4c(ccc(c24)C1=O)C(=O)N(NC(C)=O)C3=O | 25.1 µM (active)
COc1cccc(N/C(SC)=C(/C#N)C(=O)NCc2cccs2)c1 | inactive
O=c1cc(CN2CCN(S(=O)(=O)c3ccc4c(c3)OCCO4)CC2)c2ccc(O)cc2o1 | inactive
CCN(CC)S(=O)(=O)c1cccc(C(=O)N/N=C(\C)c2ccc(O)cc2O)c1 | inactive
Cc1ccc(-n2c(C)cc(/C=N/NC(=O)Cn3c4ccccc4c(=O)c4ccccc43)c2C)cc1 | inactive
CCc1cc(=O)oc2c(C)c(O)c(CN3CCCCC3)cc12 | inactive

SMILES | Potency
C=CCC[C@@H](Cc1ccc(F)cc1)C(=O)OC[C@@H]1CCCN1C(=O)[C@H](CC=C)CC(=O)N[C@H](CO)Cc1ccccc1 | 35.5 µM (active)
COc1ccc(-n2cc(-c3ccccc3)c3c(NN4CCOCC4)ncnc32)cc1 | inactive
CCCC/N=C1\C(=O)N(C)c2cccc3c(O)c4ccccc4c1c23 | inactive
C=CCNC(=O)CSc1ncc2c(n1)-c1c(csc1SC)CC2 | inactive
FC(F)(F)c1cnc(C(c2ccccn2)c2nc[nH]n2)c(Cl)c1 (configuration not stated) | inactive
COc1ccccc1NC(=O)c1sc2nc(Cc3ccccc3)cc(C(F)(F)F)c2c1N | inactive
COc1ccc(C(=O)c2oc3ccc(OC)cc3c2NC(C)=O)cc1 | inactive
COCCNC(=O)c1cc2c(=O)n3cccc(C)c3nc2n(Cc2ccncc2)c1=N | inactive
C(=C\c1nccc2c1[nH]c1ccccc12)/c1ccccc1 | inactive
O=S(=O)(Nc1cc2nc3ccccc3nc2n1Cc1ccccc1)c1ccc(Cl)cc1 | inactive
O=C(CCl)Nc1ccc2c(c1)OCO2 | 22.4 µM (active)
Cc1nn2c(NC(C)C)c3c(nc2c1-c1ccccc1)CCC3 | inactive
N#Cc1cc2cc3ccccc3nc2n2c(=O)c3ccccc3nc12 | inactive
COc1ccc(OC)c(NC(=O)CSc2nc3nc(O)cc(O)c3s2)c1 | inactive
CN(CCc1ccccc1)C(C(=O)Nc1ccc2c(c1)OCCO2)c1ccnc2ccccc12 (configuration not stated) | 35.5 µM (active)
COC(=O)[C@]12CCCCC=C1N(CCC1=CCCCC1)C(=O)[C@H](CC(=O)NCc1cccc3ccccc13)C2 | 25.1 µM (active)
Cc1cccc(Nc2nc(-c3ccccc3)c(C(=O)Nc3cccnc3)s2)c1 | inactive
O=c1c2cc([N+](=O)[O-])cc([N+](=O)[O-])c2[nH]n1-c1ccccc1 | 22.4 µM (active)
CC(=O)Oc1ccc(OC(C)=O)c(SCCCCCCl)c1 | inactive
Cc1cc(C)c2c(N)c(C(=O)N/N=C/c3cccnc3)sc2n1 | inactive
Sc1nnc(-c2cc3c(s2)-c2ccccc2CC3)o1 | inactive
CCn1c(=N)c(C(=O)NC2CCCC2)cc2c(=O)n3ccccc3nc21 | inactive
Cc1nc2ccc(NS(=O)(=O)c3c(F)cc(F)cc3Br)cc2s1 | inactive
COc1ccc(-c2c(C)c3ccc(O)c(CN4CCCC4)c3oc2=O)cc1OC | inactive
CN(C)/C=C1\Oc2ccc3ccccc3c2C1=O | inactive
CCOC(=O)C1CCCN(CCC(=O)Nc2cc(C)ccc2C)C1 (configuration not stated) | inactive
